Assay results from PubChem BioAssay.

assay: basal HepG2 mitochondrial membrane potential changes, profiling panel, cell-based, JC-1 fluorescence, 24 h, 100 nL compound (AID 1167); conditions: higher = more signal; also: test concentration not given here

Row | SMILES | z-score
1 | CC1CC/C=C\[C@H]2OC34C=CCN(c5ccc6ccccc6c5)C(=O)[C@H]3N(CCCCCO)C(=O)[C@@H]4C2C(=O)O1 (some centres not stated) | -0.684
2 | CN1C(=O)C2C=CC(C(O)C(C)(C)C)N(Nc3ccccc3)C2C1=O (configuration not stated) | -1.16
3 | Cc1ccc(S[C@]2(C(=O)NCCCN(C)C)CC(=O)N(Cc3ccccc3)[C@@H]2c2ccc(CO)cc2)cc1 | 0.816
4 | O=C1O[C@H](c2ccccc2)[C@H](c2ccccc2)N2[C@H]1[C@@H](C(=O)NC[C@H](O)c1ccccc1)[C@]1(C(=O)Nc3ccc(C#CC4=CCCCC4)cc31)[C@H]2c1ccc(O)cc1 | -2.78
5 | O=C(CS)NCCCCCNC(=O)[C@H]1C[C@H]2C(=O)N[C@@H](Cc3ccccc3)C(=O)N2[C@H]1c1cccc(OCCO)c1 | 1.3
6 | CCCC[C@H]1OB(O)C[C@H]2C1=C(COc1ccccc1)C[C@H]1C(=O)N(Cc3ccccc3)C(=O)[C@H]12 | 0.989
7 | O=c1cccc(-c2cccc3ccccc23)o1 | 0.113
8 | CCCCCN1CC=CC23O[C@@H]4C=CCCOC(=O)C4[C@H]2C(=O)N(CCCO)[C@@H]3C1=O (some centres not stated) | -0.639
9 | CS(=O)(=O)CCOC(=O)C1=CC(c2ccc(CO)cc2)=CC(c2cccs2)N(Cc2cccc(OC(F)(F)F)c2)C=C1C(=O)OCCS(C)(=O)=O (configuration not stated) | -2.84
10 | C#C[C@H](O[Si](C#CCCCCCC)(C(C)C)C(C)C)c1ccccc1 | 0.0244
11 | COc1ccc([Si](C)(C)[C@@H]2[C@@H](CCO)O[C@]3(C(=O)N(Cc4ccccc4)c4ccc(N(C=O)c5ccccc5)cc43)[C@H]2C)cc1 | 0.00444
12 | C=C(COC)C(=O)CC[C@H](OC(=O)c1cccnc1)c1ccccc1OCCO | -0.952
